Assay outcomes deposited in PubChem BioAssay by National Center for Advancing Translational Sciences (NCATS).
Pf growth 96h: inhibits malaria parasite growth, 96 h; P. falciparum luciferase reporter growth, 96 h; Potency, µM (series often up to 28.7 µM), for inactives: at the highest dose activity change, negative = inhibition, actives largely listed as inhibitors; 6.9% of 320,000 active; note: potency is the fitted concentration of half-maximal effect; % is set by controls: 0 for no effect and ±100 for the full control effect
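Compounds incubated with erythrocytes infected by luciferase-expressing P. falciparum (2% hematocrit, 0.05% parasitemia final) for 96 hours, 37 C in 5% CO2. Growth inhibition scored as decreased luciferase luminescence.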
Shiga inhibitor: Shiga toxin inhibition. Vero cells, Shiga toxin protein synthesis inhibition reporter. inhibition, % at 38.7 µM. AID 2315. 9.2% of 290,000 active; in the data active = inhibition mostly above about 28%, no sharp cut-off; inactive = mostly below about 43%; note: 0% is about no effect
LmPK inhibitor: blocks Leishmania mexicana pyruvate kinase activity. Q27686. purified LmPK, Kinase-Glo ATP luminescence, 1 h. Potency, µM (doses to about 57.5 µM), inactives show at the highest dose activity change, negative = inhibition, actives largely listed as inhibitors. 0.37% of 290,000 active. AID 1721; note: potency is the fitted concentration of half-maximal effect; % is set by controls: 0 for no effect and ±100 for the full control effect
Target sequence (Q27686 whole entry, looked up): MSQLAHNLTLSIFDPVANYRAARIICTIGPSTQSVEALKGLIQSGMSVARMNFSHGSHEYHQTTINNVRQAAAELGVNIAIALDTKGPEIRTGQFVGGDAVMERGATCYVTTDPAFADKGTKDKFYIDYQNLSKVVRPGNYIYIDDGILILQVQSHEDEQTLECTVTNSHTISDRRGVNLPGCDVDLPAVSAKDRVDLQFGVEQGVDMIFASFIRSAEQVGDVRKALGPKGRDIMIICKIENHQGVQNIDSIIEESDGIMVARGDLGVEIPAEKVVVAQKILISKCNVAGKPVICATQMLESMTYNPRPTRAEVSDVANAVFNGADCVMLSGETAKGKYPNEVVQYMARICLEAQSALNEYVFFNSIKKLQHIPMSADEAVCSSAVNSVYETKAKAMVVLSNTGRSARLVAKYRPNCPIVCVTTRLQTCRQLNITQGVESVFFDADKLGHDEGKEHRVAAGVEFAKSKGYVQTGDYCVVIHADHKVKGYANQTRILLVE
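qHTS format; LmPK 0.1 nM; substrates PEP 0.5 mM and ADP 0.1 mM. One-hour room-temperature incubation, then coupled luciferase luminescence; 0.5 nM enzyme wells mark activation.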
CHX counter: counter-screen for Shiga toxin inhibitors: cycloheximide protein synthesis inhibition. cell reporter, cycloheximide protein synthesis inhibition counterscreen. max response, %. 12% of 300,000 active. AID 2314; in the data active = max response mostly above about 13%, no sharp cut-off; inactive = mostly below about 14%; note: read at 38.3 µM for the half of the compounds with a filed dose; 0% is about no effect
Pf growth 48h: P. falciparum growth inhibition at 48 hours (one generation) | 5.9% of 310,000 active | P. falciparum luciferase growth in erythrocytes, 48 h | Potency, µM (top dose mostly 28.7 µM), inactives show at the top dose activity change, negative = inhibition, usual class: inhibitors; note: potency is the fitted concentration of half-maximal effect; % is set by controls: 0 for no effect and ±100 for the full control effect
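Here the parasites carry a stable luciferase gene and grow inside erythrocytes in Albumax-based RPMI medium with compound for one erythrocytic cycle. Activity is scored as loss of luminescent signal.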
An asterisk follows results filed as active; [ ] = remark or other dose. A selection: hits, their analogues and other compounds. The true share with any hit is near 22%. Unless noted, calls come from the whole dose curve; as a rule, active = well fitted inhibition curve with a large enough effect; inconclusive = small, poorly fitted or top-dose-only effect, or another doubt; inactive = no such curve, though single readings can be large or run the other way.

For Fc1cccc(NC(=S)NCc2ccccn2)c1 the results were Pf growth 96h 32%, Shiga inhibitor 94*, LmPK inhibitor 1%, CHX counter 50* and Pf growth 48h 124%.
`COc1cc2c(cc1OC)CN(c1ccc(-c3ccccc3OC)nn1)CC2` gave Pf growth 96h 6%[5.75 µM], Shiga inhibitor 4, LmPK inhibitor -3%, CHX counter -3 and Pf growth 48h 5.2µM*.
For COC(OC)c1ccnc(-c2ccc(OC(=O)c3ccccc3)cc2)n1 the results were Pf growth 96h 31%, Shiga inhibitor 43, LmPK inhibitor 8%, CHX counter 27 and Pf growth 48h 31%.
Screening C=CCNC(=O)c1nn2cccnc2c1Cl returned Shiga inhibitor -8, LmPK inhibitor -16%, CHX counter -2 and Pf growth 48h 1%.
`Cc1ccc(-c2csc(NC(=O)CCNC(=O)c3ccco3)n2)cc1` gave Pf growth 96h inconclusive, Shiga inhibitor 43*, LmPK inhibitor 1%, CHX counter 20* and Pf growth 48h inconclusive.
OCc1ccc(O)c2ncccc12 was read as Pf growth 96h inconclusive, Shiga inhibitor -3, LmPK inhibitor 1%, CHX counter -2 and Pf growth 48h 9.3µM*.
For O=C(O)CSc1cc(C(=O)c2cc(F)ccc2O)cn2c(=O)c3c(-c4ccccc4)csc3nc12 the results were Pf growth 96h inconclusive, Shiga inhibitor 4, LmPK inhibitor 4%, CHX counter -3 and Pf growth 48h 8.3µM*.
For CCC1CCc2sc(C(=O)NNC(=O)c3ccncc3)cc2C1 (stereo not drawn) the results were Pf growth 96h 3% and Pf growth 48h -6%.
`O=C1Cc2cc(NS(=O)(=O)c3ccc(Cl)cc3)cc3c2N1CCC3` gave Pf growth 96h 62% and Pf growth 48h -5%.
O=C(Nc1cccnc1)c1cc(-c2cccc(Cl)c2)on1 was read as Pf growth 96h 38%, Shiga inhibitor -14, LmPK inhibitor -2%, CHX counter -2 and Pf growth 48h 94%.
Screening O=C(CN(c1cccc(C(F)(F)F)c1)S(=O)(=O)c1ccc(Cl)c([N+](=O)[O-])c1)NCc1ccc(F)cc1 returned Pf growth 96h 15µM*, Shiga inhibitor 15, LmPK inhibitor -2%, CHX counter 6 and Pf growth 48h inconclusive.
O=C(C[n+]1cccc(O)c1)NCc1ccc(Cl)cc1 was read as Pf growth 96h -5%, Shiga inhibitor -4, LmPK inhibitor -2%, CHX counter -5 and Pf growth 48h 0%.
`CCOC(=O)Nc1ccc2c(c1)N(C(=O)CN(C)C)c1ccccc1CC2` gave Pf growth 96h 10µM*, Shiga inhibitor -7, LmPK inhibitor -9%, CHX counter -2 and Pf growth 48h -7%.
Screening NC(=O)CCn1c(C(=O)c2cccc([N+](=O)[O-])c2)c2ccccc2[n+]1[O-] returned Pf growth 96h 25%, Shiga inhibitor -2, LmPK inhibitor 4%, CHX counter -4 and Pf growth 48h 39%.
CCC(=O)Nc1ccc(NC(=S)NC(=O)/C=C/c2ccccc2)cc1 was read as Pf growth 96h -7%, Shiga inhibitor -7, LmPK inhibitor 2%, CHX counter 5 and Pf growth 48h 10%.
CCOc1ccc(N=C(C)C2=C(O)c3ccccc3C2=O)cc1 was read as Pf growth 96h 12%, Shiga inhibitor 194*, LmPK inhibitor -12%, CHX counter 43* and Pf growth 48h 15%.
Cc1nn(-c2ccccn2)c2c1C(=O)CC(C)(C)C2Br (stereo not drawn) was read as Pf growth 96h inconclusive, Shiga inhibitor 4, LmPK inhibitor 1%, CHX counter 2 and Pf growth 48h 15µM*.
CCCn1c(N)nc2ccccc21 was read as Pf growth 96h inconclusive, Shiga inhibitor -24, LmPK inhibitor 16% and CHX counter -6.
CCOc1ccccc1NC(=O)Nc1ccc(Br)cc1C was read as Pf growth 96h 25%, Shiga inhibitor 8, LmPK inhibitor -2%, CHX counter -2 and Pf growth 48h inconclusive.
CCCCC(=O)Nc1cccc(-c2nc3ncccc3o2)c1C was read as Pf growth 96h -17%, Shiga inhibitor 43, LmPK inhibitor 3%, CHX counter 15* and Pf growth 48h 21%.
O=C1c2ccccc2C(Nc2ccc(Cl)cn2)N1c1ccccn1 (stereo not drawn) was read as Pf growth 96h 6%, Shiga inhibitor 3, LmPK inhibitor 0%, CHX counter 0 and Pf growth 48h 12µM*.
S=C(NCCc1ccccc1)N1CCN(Cc2ccccc2)CC1 was read as Pf growth 96h -21%, Shiga inhibitor 27, LmPK inhibitor -4%, CHX counter 31* and Pf growth 48h 45%.
O=C1CCNCCN1[C@H](CO)c1ccccc1 was read as Pf growth 96h inconclusive, Shiga inhibitor -1, LmPK inhibitor -1%, CHX counter 1 and Pf growth 48h 0%.
For O=[N+]([O-])c1cc(S(=O)(=O)C(F)(F)F)ccc1Sc1nc2ccccc2s1 the results were Pf growth 96h 9.3µM*, Shiga inhibitor -3, LmPK inhibitor 0%, CHX counter -1 and Pf growth 48h inconclusive.
`O=C(O)/C=C\C(=O)Nc1cccc(C(=O)Nc2cccc(O)c2)c1` gave Pf growth 96h 38%, Shiga inhibitor 77*, LmPK inhibitor 8%, CHX counter 28* and Pf growth 48h 78%.
Screening CCCCc1cc(=O)oc2cc(C)cc(OC(C)C(=O)NCc3cccnc3)c12 (stereo not drawn) returned Pf growth 96h 17µM*, Shiga inhibitor -5, LmPK inhibitor 3%, CHX counter 10 and Pf growth 48h inconclusive.
CCCN(C(=O)C1CC(=O)N(c2ccccc2C(C)CC)C1)C1CCS(=O)(=O)C1 (stereo not drawn) was read as Pf growth 96h -3% and Pf growth 48h 9%.
For Cc1cc(NC(=O)C(C)SCC(=O)N(C)CC(=O)Nc2ccc(Br)cc2C)no1 (stereo not drawn) the results were Pf growth 96h inconclusive, Shiga inhibitor -23, LmPK inhibitor -5%, CHX counter -3 and Pf growth 48h -16%.
CCCCn1c(CCC(=O)O)nc2cc(S(=O)(=O)N(CC)CC)ccc21 was read as Pf growth 96h inconclusive, Shiga inhibitor 15, LmPK inhibitor -5%, CHX counter -1 and Pf growth 48h inconclusive.
`COc1ccccc1N=Nc1[nH]c2ccc(C)cc2c1O` gave Pf growth 96h inconclusive, Shiga inhibitor 32*, LmPK inhibitor 0%, CHX counter 22* and Pf growth 48h 17%.
